Consider 39 compounds from PubChem BioAssay (Tox21).

Molecules are shown by their SMILES. Results filed as inconclusive are left out. Where a call stands in place of a potency, no number is given. A number with no mark means an inactive call. The source made the active and inactive calls. Calls come from the whole dose curve; as a rule, active = well fitted curve in the direction sought with a large enough effect in the repeat runs; inconclusive = weak or mixed curves; inactive = no such curve, though single readings can be large; an effect the other way counts as inactive or inconclusive.
Note: nearly all actives have a fitted effect of over 50% in size.
Potency is the fitted concentration of half-maximal effect.

Sequence of Voltage-gated inwardly rectifying potassium channel KCNH2 (Homo sapiens) (Q12809 whole entry, looked up): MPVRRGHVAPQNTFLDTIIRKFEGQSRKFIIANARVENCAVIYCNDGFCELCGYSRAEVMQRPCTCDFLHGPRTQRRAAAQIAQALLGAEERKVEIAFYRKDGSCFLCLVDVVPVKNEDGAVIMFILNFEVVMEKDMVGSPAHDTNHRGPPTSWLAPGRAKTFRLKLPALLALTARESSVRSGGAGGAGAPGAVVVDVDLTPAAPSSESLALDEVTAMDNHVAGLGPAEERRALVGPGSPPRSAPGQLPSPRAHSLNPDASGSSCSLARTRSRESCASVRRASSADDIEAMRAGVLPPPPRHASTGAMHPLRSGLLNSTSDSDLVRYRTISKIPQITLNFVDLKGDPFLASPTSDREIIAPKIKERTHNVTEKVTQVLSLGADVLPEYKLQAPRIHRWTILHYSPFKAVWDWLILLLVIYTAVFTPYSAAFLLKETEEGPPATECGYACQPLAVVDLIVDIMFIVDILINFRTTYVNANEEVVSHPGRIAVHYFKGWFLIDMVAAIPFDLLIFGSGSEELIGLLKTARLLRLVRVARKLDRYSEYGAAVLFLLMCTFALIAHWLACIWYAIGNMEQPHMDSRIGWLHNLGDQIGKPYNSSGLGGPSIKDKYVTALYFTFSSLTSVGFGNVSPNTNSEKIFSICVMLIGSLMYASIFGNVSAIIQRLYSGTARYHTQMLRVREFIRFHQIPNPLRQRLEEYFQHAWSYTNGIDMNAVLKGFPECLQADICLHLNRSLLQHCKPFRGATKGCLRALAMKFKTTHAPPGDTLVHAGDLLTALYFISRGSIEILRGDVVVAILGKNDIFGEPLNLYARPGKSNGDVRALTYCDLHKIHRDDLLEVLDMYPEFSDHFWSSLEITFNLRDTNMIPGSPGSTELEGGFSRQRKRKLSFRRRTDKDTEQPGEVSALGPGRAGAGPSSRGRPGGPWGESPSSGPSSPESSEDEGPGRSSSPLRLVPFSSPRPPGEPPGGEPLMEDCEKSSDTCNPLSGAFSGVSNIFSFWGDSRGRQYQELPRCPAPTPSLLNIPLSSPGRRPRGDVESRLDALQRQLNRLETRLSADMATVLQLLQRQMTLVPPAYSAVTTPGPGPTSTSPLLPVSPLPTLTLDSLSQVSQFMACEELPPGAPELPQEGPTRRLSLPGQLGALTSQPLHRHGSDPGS
Sequence of Cytochrome P450 1A2 (Homo sapiens) (P05177 whole entry, looked up): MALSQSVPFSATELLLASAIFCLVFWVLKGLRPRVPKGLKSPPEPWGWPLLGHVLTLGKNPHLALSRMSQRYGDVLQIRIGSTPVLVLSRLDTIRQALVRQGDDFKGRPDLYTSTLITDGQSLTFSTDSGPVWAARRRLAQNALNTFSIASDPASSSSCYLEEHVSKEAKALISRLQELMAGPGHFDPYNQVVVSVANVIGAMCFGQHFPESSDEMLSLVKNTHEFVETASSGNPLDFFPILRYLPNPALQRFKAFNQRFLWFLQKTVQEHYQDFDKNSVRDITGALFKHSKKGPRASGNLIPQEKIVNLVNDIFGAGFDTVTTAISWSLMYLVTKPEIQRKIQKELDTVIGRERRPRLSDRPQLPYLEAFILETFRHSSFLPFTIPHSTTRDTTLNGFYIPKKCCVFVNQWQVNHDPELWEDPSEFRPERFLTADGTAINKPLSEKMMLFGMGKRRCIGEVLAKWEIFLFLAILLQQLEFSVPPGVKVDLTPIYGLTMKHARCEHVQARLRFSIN
Sequence of Cytochrome P450 3A4 (Homo sapiens) (P08684 whole entry, looked up): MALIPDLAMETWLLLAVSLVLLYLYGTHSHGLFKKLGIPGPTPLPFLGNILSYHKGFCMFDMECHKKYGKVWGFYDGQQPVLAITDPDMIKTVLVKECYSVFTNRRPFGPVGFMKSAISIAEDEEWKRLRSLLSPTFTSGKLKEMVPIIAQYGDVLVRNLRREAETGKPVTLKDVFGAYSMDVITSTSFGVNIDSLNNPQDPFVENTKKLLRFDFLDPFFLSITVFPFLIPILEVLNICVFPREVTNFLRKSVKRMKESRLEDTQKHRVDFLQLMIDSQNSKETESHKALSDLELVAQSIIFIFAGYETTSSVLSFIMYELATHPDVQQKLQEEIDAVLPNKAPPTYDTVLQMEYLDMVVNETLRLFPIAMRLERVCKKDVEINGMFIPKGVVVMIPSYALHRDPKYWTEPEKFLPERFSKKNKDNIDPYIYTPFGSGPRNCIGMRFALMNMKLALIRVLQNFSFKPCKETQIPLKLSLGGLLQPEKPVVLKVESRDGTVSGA

The first assay addresses Cytochrome P450 1A2 (Homo sapiens) (UniProt P05177). Briefly: Cytochrome P450 Family 1 Subfamily A Member 2 (CYP1A2) small molecule antagonists: luciferase reporter qHTS assay (AID 1671199). The settings on record: P450-Glo CYP1A2 enzyme, luciferin luminescence, 1 h; series mostly up to 115 µM. In short, it runs like this: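 Luminescence readout (relative luminescence units) after luciferin detection reagent, 20 min RT. Preceded by 1 h room-temperature CYP1A2 reaction with NADPH regeneration solution following 10 min compound preincubation with enzyme and proluciferin substrate. Furafylline positive control.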
Consider `CCOP(=O)(OCC)Oc1nc(Cl)c(Cl)cc1Cl`, for which the Potency was 1.58 µM (active).

With `CNC(=O)O/N=C(\C)C(C)S(C)(=O)=O` (configuration not stated), the Potency result was “inactive”.

With `Cc1ccc([N+](=O)[O-])[c]2c1[O][Hg]2`, the Potency is 3.23 µM (active). Still for that read-out and setting: with `COc1ccc2[nH]cc(CCN(C(C)C)C(C)C)c2c1` the figure was 40.9 µM (active); with `CCOP(=O)(OCC)Oc1cc(C)nc(C(C)C)n1`, 35.8 µM (active). For the compound `CNC(=O)/C=C(\C)OP(=O)(OC)OC`, the Potency is 28.3 µM (active).

Consider `CC(C)=CCN1CC[C@@]2(C)c3cc(O)ccc3C[C@@H]1[C@@H]2C`, for which the Potency entry is “inactive”. In the case of `COP(=O)(OC)Oc1ccc([N+](=O)[O-])cc1`, the Potency result is “inactive”. Regarding `COc1ccc(Cc2nccc3cc(OC)c(OC)cc23)cc1OC`, the Potency result is “inactive”. The same measure, in the same setting: with `CNN` the entry was “inactive”. Consider `CC1(C)[C@H](/C=C2\CCSC2=O)[C@@H]1C(=O)OCc1coc(Cc2ccccc2)c1`, for which the Potency was 22.4 µM (active). The same measure, in the same setting: with `CC(Cc1ccc(O)cc1)NCC(O)c1cc(O)cc(O)c1` (configuration not stated) the entry was “inactive”.

On to `COP(=O)(OC)O/C(=C\Cl)c1cc(Cl)c(Cl)cc1Cl`, for which the Potency was 1.42 µM (active). For `O=C(N[C@@H]1N=C(c2ccccc2F)c2cccc3c2N(CC3)C1=O)c1cc2ccccc2[nH]1`, the Potency result is “inactive”.

As to `CN1CCc2cc3c(cc2C1O)OCO3` (configuration not stated), the Potency is 40.2 µM (active). On to `Brc1cccc(-c2ccccc2)c1`, for which the Potency was 12.7 µM (active). For the compound `CC(Cl)CCl` (configuration not stated), the Potency entry was “inactive”.

As for `CCn1cc[n+](C)c1` (tested in a mixture with another compound), the Potency result was “inactive”.

Consider `CN1CCc2cc(Cl)c(O)cc2[C@H]2c3ccccc3CC[C@@H]21`, for which the Potency result was “inactive”.

In the next assay the target is Voltage-gated inwardly rectifying potassium channel KCNH2 (Homo sapiens) (UniProt Q12809). The experiment in a line: Human Ether-a-go-go-Related Gene (hERG) channel small molecule antagonists: fluorescence cell-based qHTS assay (AID 1671200).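 For activity change, negative = inhibition: hERG-expressing U2OS cells given a thallium stimulus after FluxOR II dye loading.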 The settings on record: hERG-U2OS cells, FluxOR thallium flux fluorescence; series mostly up to 76.8 µM. In short, it runs like this:
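Read-out: thallium influx as a surrogate for potassium, tracked as fluorescence (480 nm ex/540 nm em) every second for 2 min after Stimulus Buffer addition in dye-loaded hERG-U2OS cells.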
Take `CCOP(=O)(OCC)Oc1nc(Cl)c(Cl)cc1Cl`: the Potency result was “inactive”.

For the compound `CNC(=O)O/N=C(\C)C(C)S(C)(=O)=O` (configuration not stated), the Potency result is “inactive”. In the case of `Cc1ccc([N+](=O)[O-])[c]2c1[O][Hg]2`, the Potency was 6.01 µM (active). Still for that read-out and setting: with `COc1ccc2[nH]cc(CCN(C(C)C)C(C)C)c2c1` the figure was 28.2 µM (active); with `CCOP(=O)(OCC)Oc1cc(C)nc(C(C)C)n1`, “inactive”. With `CNC(=O)/C=C(\C)OP(=O)(OC)OC`, the Potency entry is “inactive”.

In the case of `CCCC[N+]1(C)CCCC1` (tested in a mixture with another compound), the Potency entry was “inactive”. For `CC(=O)[O-].CC(=O)[O-].CC(=O)[O-].[Sb+3]`, the activity change, negative = inhibition was 0.0833% [at 2.72 µM].

For `CC(=O)[O-].CC(=O)[O-].O.O.O.[Pb+2]`, the Potency result was “inactive”. With `COP(=O)(OC)Oc1ccc([N+](=O)[O-])cc1`, the Potency entry is “inactive”. In the case of `O.O.O.O.O.O.O.O=S(=O)([O-])[O-].[Co+2]`, the Potency result was “inactive”. The same measure, in the same setting: with `CC(=O)[O-].CC(=O)[O-].O.O.[Zn+2]` the entry was “inactive”; with `CC(=O)O.CC(=O)O.CC(=O)O.CC(=O)O.CC(=O)O.CC(=O)O.CC(=O)O.O.O.[Cr].[Cr].[Cr]`, “inactive”; with `COc1ccc(Cc2nccc3cc(OC)c(OC)cc23)cc1OC`, “inactive”. With `[C-]1=CC=CC1.[Cl][Zr+2][Cl].c1cc[cH-]c1`, the Potency entry was “inactive”. Take `O=[N+]([O-])[O-].[Tl+]`: the Potency entry was “inactive”.

`CN`: the Potency result is “inactive”. Regarding `CNN`, the Potency result is “inactive”.

Consider `O.O.O.O.O.O.O=S(=O)([O-])[O-].[Ni+2]`, for which the Potency entry was “inactive”. The same measure, in the same setting: with `CC1(C)[C@H](/C=C2\CCSC2=O)[C@@H]1C(=O)OCc1coc(Cc2ccccc2)c1` the entry was “inactive”. For `CC(=O)[O-].CC(=O)[O-].CC(=O)[O-].[Cr+3]`, the Potency entry is “inactive”. Take `CC(Cc1ccc(O)cc1)NCC(O)c1cc(O)cc(O)c1` (configuration not stated): the Potency result is “inactive”. The same measure, in the same setting: with `COP(=O)(OC)O/C(=C\Cl)c1cc(Cl)c(Cl)cc1Cl` the entry was “inactive”. `ClC1=C(Cl)[C@]2(Cl)[C@@H]3[C@H]4C[C@H]([C@@H]5O[C@H]45)[C@@H]3[C@@]1(Cl)C2(Cl)Cl`: the Potency entry is “inactive”. For the compound `CCOC(=O)Cc1ccccc1`, the Potency result is “inactive”.

Turning to `O=C(N[C@@H]1N=C(c2ccccc2F)c2cccc3c2N(CC3)C1=O)c1cc2ccccc2[nH]1`, the Potency was 12 µM (active). For `CN1CCc2cc3c(cc2C1O)OCO3` (configuration not stated), the Potency entry was “inactive”.

Take `Brc1cccc(-c2ccccc2)c1`: the Potency result was “inactive”.

For the compound `CC(Cl)CCl` (configuration not stated), the Potency entry is “inactive”. Same read-out and setting: with `CCCCn1cc[n+](C)c1.[Cl][Fe-]([Cl])([Cl])[Cl]` the entry was “inactive”; with `C1=CCC=C1`, “inactive”. Still for that read-out and setting: with `Oc1ccc2[nH]cc(CCCCN3CC=C(c4ccccc4)CC3)c2c1` the figure was 2.68 µM (active). For `CC(=O)[O-].CC(=O)[O-].[Co+2]`, the Potency entry is “inactive”.

As to `[Cl-].[Cl-].[Cl-].[Yb+3]`, the Potency result was “inactive”. The same measure, in the same setting: with `CCCCn1cc[n+](C)c1` (tested in a mixture with another compound) the entry was “inactive”. As for `[Cl-].[Cl-].[Sn+2]`, the Potency result was “inactive”.

As for `CCn1cc[n+](C)c1` (tested in a mixture with another compound), the Potency entry was “inactive”. The same measure, in the same setting: with `CN1CCc2cc(Cl)c(O)cc2[C@H]2c3ccccc3CC[C@@H]21` the figure was 9.52 µM (active).

A further assay addresses Cytochrome P450 3A4 (Homo sapiens) (UniProt P08684). The experiment in a line: Cytochrome P450 Family 3 Subfamily A Member 4 (CYP3A4) small molecule antagonists: luciferase reporter qHTS assay (AID 1671201). Particulars: P450-Glo CYP3A4 enzyme, luciferin luminescence, 1 h; series mostly up to 115 µM. The method, boiled down:
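Luminescent readout (RLU) proportional to CYP3A4 activity, from luciferin generated off a proluciferin substrate. Enzyme–substrate mix plus compound 10 min at room temp, NADPH regeneration 1 h, detection reagent 20 min.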
Consider `CCOP(=O)(OCC)Oc1nc(Cl)c(Cl)cc1Cl`, for which the Potency entry was “inactive”. Regarding `CNC(=O)O/N=C(\C)C(C)S(C)(=O)=O` (configuration not stated), the Potency result was “inactive”. Regarding `Cc1ccc([N+](=O)[O-])[c]2c1[O][Hg]2`, the Potency is 7.76 µM (active). As for `COc1ccc2[nH]cc(CCN(C(C)C)C(C)C)c2c1`, the Potency entry was “inactive”.

As to `CCOP(=O)(OCC)Oc1cc(C)nc(C(C)C)n1`, the Potency result is “inactive”. The same measure, in the same setting: with `CNC(=O)/C=C(\C)OP(=O)(OC)OC` the entry was “inactive”.

Consider `CCCC[N+]1(C)CCCC1` (tested in a mixture with another compound), for which the Potency result was “inactive”. On to `CC(C)=CCN1CC[C@@]2(C)c3cc(O)ccc3C[C@@H]1[C@@H]2C`, for which the Potency result was “inactive”. Same read-out and setting: with `COP(=O)(OC)Oc1ccc([N+](=O)[O-])cc1` the entry was “inactive”; with `CNN`, “inactive”; with `CC1(C)[C@H](/C=C2\CCSC2=O)[C@@H]1C(=O)OCc1coc(Cc2ccccc2)c1`, 3.99 µM (active). The same measure, in the same setting: with `CC(Cc1ccc(O)cc1)NCC(O)c1cc(O)cc(O)c1` (configuration not stated) the entry was “inactive”; with `COP(=O)(OC)O/C(=C\Cl)c1cc(Cl)c(Cl)cc1Cl`, “inactive”; with `CCOC(=O)Cc1ccccc1`, “inactive”.

Regarding `O=C(N[C@@H]1N=C(c2ccccc2F)c2cccc3c2N(CC3)C1=O)c1cc2ccccc2[nH]1`, the Potency entry is “inactive”. With `CN1CCc2cc3c(cc2C1O)OCO3` (configuration not stated), the Potency entry was “inactive”. With `Brc1cccc(-c2ccccc2)c1`, the Potency entry was “inactive”. Turning to `CC(Cl)CCl` (configuration not stated), the Potency result was “inactive”. Consider `CCn1cc[n+](C)c1` (tested in a mixture with another compound), for which the Potency entry is “inactive”. Same read-out and setting: with `CN1CCc2cc(Cl)c(O)cc2[C@H]2c3ccccc3CC[C@@H]21` the entry was “inactive”.
